Hit rate of the full screen: of about 5,500 compounds, about 2,000 (36%) were called active. Inconclusive results (about 18%) are left out. Rule as the data show it: active = normalized growth mostly below about 0.91 (no sharp cut-off); inconclusive = no clear call, values can overlap the other calls; inactive = mostly above about 0.92. Some of the results follow.
Test: chemical genetic growth profiling, strain panel (AID 1159580);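 also: tested at 20 µM; growth read once vehicle control cultures reached saturation at 30 °C; 1 = growth at the plate median or of vehicle wells; lower values mean less growth of the strain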
Details: growth OD

Measured: normalized growth

COc1cc(N)c(Cl)cc1C(=O)NC1CCN(Cc2ccccc2)CC1
inactive: S. cerevisiae deletion strains, locus YJR043C, strain POL32, active compounds read low 0.985 | S. cerevisiae deletion strains, locus YJR075W, strain HOC1, active compounds read low 0.978 | S. cerevisiae deletion strains, locus YKL009W, strain mrt4, active compounds read low 0.993 | S. cerevisiae deletion strains, locus YKL068W, active compounds read low 0.974 | S. cerevisiae deletion strains, locus YKL085W, strain MDH1 (second series), active compounds read low 0.995 | S. cerevisiae deletion strains, locus YKL085W, strain MDH1, active compounds read low 0.995 | S. cerevisiae deletion strains, locus YKL160W, strain elf1, active compounds read low 0.991 | S. cerevisiae deletion strains, locus YKL190W, strain CNB1, active compounds read low 0.992 | S. cerevisiae deletion strains, locus YKR001C, strain vps1, active compounds read low 1 | S. cerevisiae deletion strains, locus YKR026C, strain gcn3, active compounds read low 0.988 | S. cerevisiae deletion strains, locus YKR091W, strain srl3, active compounds read low 0.993 | S. cerevisiae deletion strains, locus YLL001W, strain dnm1, active compounds read low 0.99 | S. cerevisiae deletion strains, locus YLL026W, active compounds read low 0.997 | S. cerevisiae deletion strains, locus YLL041C, strain sdh2, active compounds read low 0.996 | S. cerevisiae deletion strains, locus YLR027C, strain aat2, active compounds read low 1 | S. cerevisiae deletion strains, locus YLR039C, strain RIC1, active compounds read low 0.997 | S. cerevisiae deletion strains, locus YLR058C, strain SHM2, active compounds read low 0.988 | S. cerevisiae deletion strains, locus YLR102C, strain apc9, active compounds read low 0.994 | S. cerevisiae deletion strains, locus YLR221C, strain rsa3, active compounds read low 0.996 | S. cerevisiae deletion strains, locus YLR258W, strain gsy2, active compounds read low 0.994 | S. cerevisiae deletion strains, locus YLR262C, strain YPT6 (second series), active compounds read low 1.01 | S. cerevisiae deletion strains, locus YLR262C, strain YPT6, active compounds read low 0.969 | S. cerevisiae deletion strains, locus YLR268W, strain sec22, active compounds read low 0.935 | S. cerevisiae deletion strains, locus YLR320W, strain mms22, active compounds read low 1.01 | S. cerevisiae deletion strains, locus YLR330W, strain CHS5, active compounds read low 0.993 | S. cerevisiae deletion strains, locus YLR342W, strain FKS1 (second series), active compounds read low 1.05 | S. cerevisiae deletion strains, locus YLR342W, strain FKS1, active compounds read low 0.999 | S. cerevisiae deletion strains, locus YLR357W, strain rsc2, active compounds read low 1.02 | S. cerevisiae deletion strains, locus YLR370C, strain arc18, active compounds read low 0.998 | S. cerevisiae deletion strains, locus YLR371W, strain rom2, active compounds read low 0.989 | S. cerevisiae deletion strains, locus YLR384C, strain iki3, active compounds read low 0.993 | S. cerevisiae deletion strains, locus YLR418C, strain cdc73, active compounds read low 0.968 | S. cerevisiae deletion strains, locus YML016C, strain PPZ1, active compounds read low 1 | S. cerevisiae deletion strains, locus YML032C, strain rad52, active compounds read low 0.969 | S. cerevisiae deletion strains, locus YML120C, strain ndi1, active compounds read low 0.993 | S. cerevisiae deletion strains, locus YML124C, strain tub3, active compounds read low 0.996 | S. cerevisiae deletion strains, locus YMR058W, strain fet3, active compounds read low 1 | S. cerevisiae deletion strains, locus YMR078C, strain ctf18, active compounds read low 0.986 | S. cerevisiae deletion strains, locus YMR125W, strain sto1, active compounds read low 0.988 | S. cerevisiae deletion strains, locus YMR129W, active compounds read low 1 | S. cerevisiae deletion strains, locus YMR205C, strain PFK2, active compounds read low 0.997 | S. cerevisiae deletion strains, locus YMR223W, strain ubp8, active compounds read low 1.04 | S. cerevisiae deletion strains, locus YMR231W, strain pep5, active compounds read low 0.985 | S. cerevisiae deletion strains, locus YMR263W, strain SAP30, active compounds read low 0.978 | S. cerevisiae deletion strains, locus YMR307W, strain GAS1, active compounds read low 1.09 | S. cerevisiae deletion strains, locus YNL067W, strain RPL9B, active compounds read low 0.969 | S. cerevisiae deletion strains, locus YNL071W, strain lat1, active compounds read low 0.997 | S. cerevisiae deletion strains, locus YNL128W, strain TEP1, active compounds read low 0.984 | S. cerevisiae deletion strains, locus YNL153C, strain GIM3, active compounds read low 0.985 | S. cerevisiae deletion strains, locus YNL209W, strain ssb2, active compounds read low 1.01 | S. cerevisiae deletion strains, locus YNL233W, strain BNI4, active compounds read low 0.99 | S. cerevisiae deletion strains, locus YNL248C, strain rpa49, active compounds read low 0.991 | S. cerevisiae deletion strains, locus YNL250W, strain rad50, active compounds read low 1 | S. cerevisiae deletion strains, locus YNL271C, strain bni1, active compounds read low 0.995 | S. cerevisiae deletion strains, locus YNL298W, strain CLA4, active compounds read low 0.974 | S. cerevisiae deletion strains, locus YNL307C, strain MCK1, active compounds read low 0.977 | S. cerevisiae deletion strains, locus YNL322C, strain KRE1 (second series), active compounds read low 0.994 | S. cerevisiae deletion strains, locus YNL322C, strain KRE1, active compounds read low 0.991 | S. cerevisiae deletion strains, locus YNR049C, strain mso1, active compounds read low 0.997 | S. cerevisiae deletion strains, locus YNR052C, strain pop2, active compounds read low 0.993 | S. cerevisiae deletion strains, locus YOL006C, strain TOP1, active compounds read low 0.933 | S. cerevisiae deletion strains, locus YOL012C, strain htz1 1.69 | S. cerevisiae deletion strains, locus YOL147C, strain pex11, active compounds read low 0.996 | S. cerevisiae deletion strains, locus YOR001W, strain rrp6, active compounds read low 0.996 | S. cerevisiae deletion strains, locus YOR061W, strain CKA2, active compounds read low 0.994 | S. cerevisiae deletion strains, locus YOR069W, strain VPS5, active compounds read low 0.989 | S. cerevisiae deletion strains, locus YOR070C, strain gyp1, active compounds read low 0.997 | S. cerevisiae deletion strains, locus YOR080W, strain dia2, active compounds read low 1.01 | S. cerevisiae deletion strains, locus YOR083W, strain WHI5, active compounds read low 1 | S. cerevisiae deletion strains, locus YOR106W, strain vam3, active compounds read low 1 | S. cerevisiae deletion strains, locus YOR136W, strain idh2, active compounds read low 0.996 | S. cerevisiae deletion strains, locus YOR144C, strain elg1, active compounds read low 0.982 | S. cerevisiae deletion strains, locus YOR184W, strain ser1, active compounds read low 0.965 | S. cerevisiae deletion strains, locus YOR265W, strain rbl2, active compounds read low 0.998 | S. cerevisiae deletion strains, locus YOR270C, strain vph1, active compounds read low 1.02 | S. cerevisiae deletion strains, locus YOR290C, strain snf2, active compounds read low 0.984 | S. cerevisiae deletion strains, locus YOR316C, strain cot1, active compounds read low 0.963 | S. cerevisiae deletion strains, locus YPL051W, strain arl3, active compounds read low 0.993 | S. cerevisiae deletion strains, locus YPL055C, strain LGE1, active compounds read low 0.976 | S. cerevisiae deletion strains, locus YPL078C, strain atp4, active compounds read low 0.995 | S. cerevisiae deletion strains, locus YPL106C, strain sse1, active compounds read low 0.99 | S. cerevisiae deletion strains, locus YPL240C, strain hsp82, active compounds read low 0.999 | S. cerevisiae deletion strains, locus YPL241C, strain CIN2, active compounds read low 0.998 | S. cerevisiae deletion strains, locus YPR119W, strain clb2, active compounds read low 0.985 | S. cerevisiae deletion strains, locus YPR141C, strain kar3, active compounds read low 0.986 | S. cerevisiae deletion strains, locus YPR163C, strain tif3, active compounds read low 0.986 | S. cerevisiae deletion strains, locus YPR167C, strain met16, active compounds read low 0.983 | S. cerevisiae deletion strains, strain wtn01, active compounds read low 0.949 | S. cerevisiae strains, strain wild type, active compounds read low 1

— PubChem BioAssay AID1159580 (chemical genetic matrix, 2015)
